Records with an inconclusive call do not appear. Some compounds were tested as several samples or in several runs, with calls that do not always agree. Active and inactive are the calls of the source. Unless noted, the call rests on the fitted dose curve; in most records, active means well fitted curve in the direction sought with a large enough effect; inconclusive means small, poorly fitted or top-dose-only effect, or another doubt; inactive means no such curve, though single readings can be large; an effect the other way counts as inactive or inconclusive.

The text below walks through data of PubChem BioAssay (NCATS).

The target of assay [1] is Thioredoxin reductase 1, cytoplasmic (Rattus norvegicus) (UniProt O89049). In words: qHTS Assay for Substrates of Mammalian Selenoprotein Thioredoxin Reductase 1 (TrxR1) (AID 488772).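 Further: NADPH fluorescence in the first read after selenite addition and not the 8 min delta; series mostly up to about 57 µM; 0% is about no effect; a drop in NADPH fluorescence below the no-compound background marks a TrxR1 substrate.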 A digest of the protocol: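 Quantitative HTS in Tris-HCl buffer at pH 7.5 with EDTA and Tween-20, using rat TrxR1, 400 uM NADPH and 400 uM selenite (final). A fall in initial NADPH fluorescence relative to background marked substrate behaviour.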
Thioredoxin reductase 1, cytoplasmic (Rattus norvegicus), sequence (O89049 whole entry, looked up): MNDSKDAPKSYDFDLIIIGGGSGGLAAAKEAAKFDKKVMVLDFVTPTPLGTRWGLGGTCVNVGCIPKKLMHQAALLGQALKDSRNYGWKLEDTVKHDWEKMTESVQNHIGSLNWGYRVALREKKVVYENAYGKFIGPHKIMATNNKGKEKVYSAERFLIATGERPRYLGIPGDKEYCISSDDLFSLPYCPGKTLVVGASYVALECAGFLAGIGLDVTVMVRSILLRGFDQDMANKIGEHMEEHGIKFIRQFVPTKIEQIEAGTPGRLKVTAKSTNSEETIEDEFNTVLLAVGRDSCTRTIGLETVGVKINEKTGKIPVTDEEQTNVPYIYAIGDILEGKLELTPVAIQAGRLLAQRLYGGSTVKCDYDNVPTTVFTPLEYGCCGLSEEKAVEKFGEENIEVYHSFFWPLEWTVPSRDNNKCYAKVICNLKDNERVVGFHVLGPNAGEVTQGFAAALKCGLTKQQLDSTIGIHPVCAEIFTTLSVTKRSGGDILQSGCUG

Assay [2] shares this target. Nature of the assay: qHTS Assay for Inhibitors of Mammalian Selenoprotein Thioredoxin Reductase 1 (TrxR1) (AID 488773).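 Further: drop in NADPH fluorescence over an 8 min run after selenite addition; series mostly up to about 57 µM; on the % scale 0 is the no-effect control and ±100 the full control effect; nearly all actives have a fitted effect of over 40% in size.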 The conditions noted are these: Potency: inhibition. The procedure, abridged: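 Steps: enzyme (90 nM) plus NADPH (400 uM final), 5 min at ~22 deg C; compound added, 15 min; selenite (400 uM final) added; fluorescence followed for 8 min. Concentration-response curves derived from the normalized delta values.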
Background: Quantitative high-throughput screening tests each substance at several concentrations.

The target in assay [3] is Flap endonuclease 1 (Homo sapiens) (UniProt P39748). Nature of the assay: qHTS Validation Assay for the Inhibitors of Human Flap endonuclease 1 (FEN1) (AID 488816). Further: on the % scale 0 is the no-effect control and ±100 the full control effect. The procedure, abridged: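 Readings taken at 0 and 15 min after starting the reaction with 50 nM (final) substrate supplied the signal. Compounds had first sat with 10 nM FEN1 reagent for 15 min at room temperature. Values come from Hill-equation concentration-response fits.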
Flap endonuclease 1 (Homo sapiens), sequence (P39748 whole entry, looked up): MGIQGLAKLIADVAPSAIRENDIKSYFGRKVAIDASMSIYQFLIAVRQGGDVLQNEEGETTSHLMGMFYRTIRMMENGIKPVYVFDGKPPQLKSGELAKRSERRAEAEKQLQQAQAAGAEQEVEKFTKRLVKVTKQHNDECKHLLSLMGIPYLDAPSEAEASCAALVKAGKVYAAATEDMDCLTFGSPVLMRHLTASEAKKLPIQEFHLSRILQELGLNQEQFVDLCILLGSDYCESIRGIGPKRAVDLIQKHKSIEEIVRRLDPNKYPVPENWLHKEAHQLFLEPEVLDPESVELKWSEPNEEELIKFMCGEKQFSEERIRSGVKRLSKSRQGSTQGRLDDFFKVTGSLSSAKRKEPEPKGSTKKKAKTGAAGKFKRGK

For assay [4], the target named is M-phase phosphoprotein 8 (Homo sapiens) (UniProt Q99549). In words: qHTS Validation Assay for Inhibitors for MPP8 Chromodomain Interactions with Methylated Histone Tails (AID 488949). Further: nearly all actives have a fitted effect of over 55% in size. Further: potency means the concentration at half of the fitted maximal effect. The procedure, abridged: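 AlphaScreen proximity signal from streptavidin donor and Ni-chelate acceptor beads (10 ug/mL each) reported binding of MPP8 to trimethyl-K9 H3(1-18) peptide, both at 50 nM. The complex formed 30 min before a 30 min compound exposure at room temperature, in PBS pH 7.4.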

In assay [5] the target is Chromobox protein homolog 1 (Homo sapiens) (UniProt P83916). In words: qHTS Validation Assay for Inhibitors of HP1-beta Chromodomain Interactions with Methylated Histone Tails (AID 488953). Further: nearly all actives have a fitted effect of over 50% in size. Further: potency means the concentration at half of the fitted maximal effect. The procedure, abridged: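 HP1-beta (50 nM) was preincubated 30 min at room temperature with biotinylated H3(1-18)K9me3 peptide (50 nM) in PBS pH 7.4, 0.01% Tween-20, then with compounds 30 min. AlphaScreen signal was read after streptavidin donor/nickel chelate acceptor beads (10 ug/mL final).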
Chromobox protein homolog 1 (Homo sapiens), sequence (P83916 whole entry, looked up): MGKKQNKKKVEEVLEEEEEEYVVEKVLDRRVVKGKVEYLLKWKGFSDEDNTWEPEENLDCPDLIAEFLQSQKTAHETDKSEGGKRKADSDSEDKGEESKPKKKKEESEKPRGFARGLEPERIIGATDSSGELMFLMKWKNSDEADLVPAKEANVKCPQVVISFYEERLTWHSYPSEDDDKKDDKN

The target of assay [6] is Methanococcus maripaludis chaperonin (MmCpn) (UniProt Q6LX38). Nature of the assay: High-Throughput Screening for Modulators of Cytosolic Chaperonin Activity: MmCpn Primary Screen (AID 488978).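 Further: 50 nM MmCpn enzyme hydrolysing 30 µM ATP at 37 °C; 0% is about no effect.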 The procedure, abridged:
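ATPase activity of 50 nM MmCpn was assayed with 30 uM ATP, 10 minutes at 37C, after a 5 min compound preincubation at room temperature. ADP production was read as HTRF emission at 590 and 665 nm.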

Assay [7] concerns the target Transient receptor potential cation channel subfamily V member 1 (Homo sapiens) (UniProt Q8NER1). In words: HTS Assay for Compounds that Act as Enhancers of the Vanilloid Receptor 1 (AID 488979). Further: 0% is about no effect. The procedure, abridged: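 Calcium influx kinetics via Fluo-8 (480/520 nm) in TRPV1-expressing cells, 2000/well cultured overnight at 35.5C. Compound-alone read 3 min (agonist phase), followed by EC20 capsaicin challenge for 2 min (enhancer phase).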

For assay [8], the target named is Thyrotropin receptor (Homo sapiens) (UniProt P16473). Nature of the assay: qHTS Assay for Antagonists of the Thyroid Stimulating Hormone Receptor (AID 488980). Further: series mostly up to about 58 µM; 0% is about no effect. The procedure, abridged: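 Inhibition of cAMP raised by EC80 TSH (4 nM final) was read by HTRF, with lysate cAMP competing against cAMP-d2 for cryptate antibody after 30 min at room temperature. The cells were transfected HEK293 held in phosphodiesterase inhibitor RO 20-1724 at 70 uM.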
Thyrotropin receptor (Homo sapiens), sequence (P16473 whole entry, looked up): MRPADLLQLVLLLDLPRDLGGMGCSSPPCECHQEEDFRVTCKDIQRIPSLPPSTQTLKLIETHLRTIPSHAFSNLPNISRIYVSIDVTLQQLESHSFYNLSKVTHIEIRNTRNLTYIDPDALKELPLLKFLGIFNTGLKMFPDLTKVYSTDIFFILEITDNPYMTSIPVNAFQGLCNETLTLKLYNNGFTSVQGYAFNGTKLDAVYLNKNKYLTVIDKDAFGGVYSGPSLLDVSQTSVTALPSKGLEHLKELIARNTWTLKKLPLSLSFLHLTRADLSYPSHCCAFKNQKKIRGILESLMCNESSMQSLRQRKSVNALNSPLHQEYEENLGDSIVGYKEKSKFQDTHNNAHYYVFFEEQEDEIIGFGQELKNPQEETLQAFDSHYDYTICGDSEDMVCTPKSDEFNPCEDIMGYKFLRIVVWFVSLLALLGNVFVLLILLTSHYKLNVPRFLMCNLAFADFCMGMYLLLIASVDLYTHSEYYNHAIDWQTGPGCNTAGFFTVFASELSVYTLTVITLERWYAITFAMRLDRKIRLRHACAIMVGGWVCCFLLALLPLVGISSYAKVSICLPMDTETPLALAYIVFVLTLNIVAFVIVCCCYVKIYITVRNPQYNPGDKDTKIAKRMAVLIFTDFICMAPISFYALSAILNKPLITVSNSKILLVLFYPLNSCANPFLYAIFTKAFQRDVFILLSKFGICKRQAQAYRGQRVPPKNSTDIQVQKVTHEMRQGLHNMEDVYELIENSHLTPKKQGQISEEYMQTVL

Assay [9] has as its target D(1A) dopamine receptor (Homo sapiens) (UniProt P21728). In words: HTS Assay for Allosteric Agonists of the Human D1 Dopamine Receptor: Primary Screen for Agonists (AID 488981). Further: potency means the concentration at half of the fitted maximal effect. On activation: 0% is about no effect. A digest of the protocol:
(§1)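 Calcium flux in an inducible, force-coupled HEK293 Trex D1 line (overnight at 30 C): agonist mode is the 180 s kinetic read after compound; potentiator mode is the following 180 s read after dopamine at EC20.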

Assay [10] has the same target. In words: HTS Assay for Allosteric Agonists of the Human D1 Dopamine Receptor: Primary Screen for Potentiators (AID 488982). Further: 0% is about no effect. A digest of the protocol: as §1
Assay [11] shares this target. In words: HTS Assay for Allosteric Agonists of the Human D1 Dopamine Receptor: Primary Screen for Antagonists (AID 488983).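 Further: calcium flux response to an EC80 dopamine challenge measured with no-wash dye; nearly all actives have a fitted effect of over 65% in size.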 Further: potency means the concentration at half of the fitted maximal effect. A digest of the protocol: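 Tetracycline-induced HEK293 T-REx cells expressing force-coupled D1 were plated overnight at 30 C, dye-loaded for calcium, and read kinetically. Compounds were pinned in, then an EC80 dopamine challenge followed after 180 s to reveal antagonism.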

Assay [12] in a line: Validation screen for small molecules that induce genotoxicity in human embryonic kidney (HEK293T) cells expressing luciferase-tagged ELG1 (AID 493106). Further: potency means the concentration at half of the fitted maximal effect. A digest of the protocol:
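HEK293T cells expressing luciferase-tagged ELG1 were exposed to compound or DMSO vehicle for 16 hr at 37 °C, 5% CO2. Genotoxic stress raises ELG1 levels, so increased luciferase signal after ONE-Glo addition and 30 min at room temperature marks hits.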

For assay [13], the target named is ATPase family AAA domain-containing protein 5 (Homo sapiens) (UniProt Q96QE3). Nature of the assay: Validation screen for small molecules that inhibit ELG1-dependent DNA repair in human embryonic kidney (HEK293T) cells expressing luciferase-tagged ELG1 (AID 493107).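 Further: cells co-treated with the DNA-damaging agent 5-fluorouridine alongside compound; series mostly up to about 46 µM; on the % scale 0 is the no-effect control and ±100 the full control effect; inhibitors lower the ELG1-luciferase luminescence signal; nearly all actives have a fitted effect of over 70% in size.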 The procedure, abridged:
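HEK293T cells expressing luciferase-tagged ELG1 were co-treated with 5-fluorouridine and compound or DMSO for 16 hr at 37 °C, 5% CO2. Luciferase activity was then read with ONE-Glo after 30 min at room temperature; suppressed signal indicates blocked ELG1 function.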

Assay [14] has as its target Thyrotropin-releasing hormone receptor (Homo sapiens) (UniProt P34981). Nature of the assay: qHTS for Small Molecule Agonists and Allosteric Enhancers of Human TRH Receptor: Validation Screen for Agonists (AID 493127;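 active means calcium activation more than 3 SD above the typical response in the agonist read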;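 further: intracellular calcium rise by fluo-8 fluorescence before TRH EC20 addition; 0% is about no effect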). The following applies: TRH receptor agonist cell assay; at 2 µM; stronger effect = higher value. The procedure, abridged:
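TRHR-expressing cells were plated overnight in serum-containing medium, then loaded with fluo-8 calcium dye at room temperature for 30 min–1.5 h. After a 10 s baseline, compound was pin-transferred and calcium fluorescence (ex 480/em 530) read kinetically for agonist response.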

The nature of assay [15]: qHTS for Inhibitors of Cell Surface uPA Generation: Validation Assay (AID 493164).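 Further: RAW 264.7 macrophage cells exposed to compound for 18 h; 0% is about no effect.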 The procedure, abridged:
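RAW 264.7, 4000 cells/well, o/n plating; cpd 7-pt 1:5 dilution 2.45 nM–38.3 uM final; 18 h, 37 C/5% CO2; ATP-Lite, 5 s luminescence exposure.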

A short description of assay [16]: Validation screen for small molecules that induce DNA re-replication in SW480 colon adenocarcinoma cells (AID 504364). Further: 0% is about no effect. A digest of the protocol: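 SW480 cells seeded at 250 per well were exposed to compound or DMSO for 48 hr at 37 C, 5% CO2, then stained with Hoechst for 40 min. DNA content per nucleus was imaged (405 nm ex, 500-530 nm em).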
Assay [17] has as its target Galactokinase (Homo sapiens) (UniProt P51570). In words: qHTS Validation Assay for Inhibitors of Human Galactokinase (GALK) (AID 493189). Further: 0% is about no effect. A digest of the protocol: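 Inhibition was measured as remaining ATP, detected by luciferase luminescence after a 1 h room-temperature reaction. Final conditions: 5 nM GALK, 100 uM galactose, 35 uM ATP, pH 8.0 HEPES buffer.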
The nature of assay [18]: Nrf2 qHTS screen for inhibitors: Validation (AID 493153; active means well fitted inhibition curve with a large enough effect in the main read-out, with a control signal flat, not every such curve was filed as active). The following applies: Potency: luciferase luminescence; viability change: measured here: cytotoxicity max response. A digest of the protocol: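 A549 cells carrying an ARE-driven firefly luciferase reporter, in 5% FBS OPTI-MEM, were treated with compounds in concentration-response for 18-24 h at 37°C. Viability was read by CellTiter-Fluor fluorescence, then Nrf2 activity by luciferase luminescence.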

Galactokinase (Homo sapiens), sequence (P51570 whole entry, looked up): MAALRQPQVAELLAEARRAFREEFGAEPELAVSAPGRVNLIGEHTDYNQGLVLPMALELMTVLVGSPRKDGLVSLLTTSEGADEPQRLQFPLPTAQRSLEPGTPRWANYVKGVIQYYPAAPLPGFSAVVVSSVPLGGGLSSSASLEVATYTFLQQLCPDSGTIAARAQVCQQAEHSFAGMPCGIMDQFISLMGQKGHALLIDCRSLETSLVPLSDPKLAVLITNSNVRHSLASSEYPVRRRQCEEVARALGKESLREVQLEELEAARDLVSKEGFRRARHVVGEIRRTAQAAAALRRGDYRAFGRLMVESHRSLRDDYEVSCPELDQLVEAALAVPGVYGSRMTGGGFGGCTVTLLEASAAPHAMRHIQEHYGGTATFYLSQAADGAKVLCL
Methanococcus maripaludis chaperonin (MmCpn), sequence (Q6LX38 1-543): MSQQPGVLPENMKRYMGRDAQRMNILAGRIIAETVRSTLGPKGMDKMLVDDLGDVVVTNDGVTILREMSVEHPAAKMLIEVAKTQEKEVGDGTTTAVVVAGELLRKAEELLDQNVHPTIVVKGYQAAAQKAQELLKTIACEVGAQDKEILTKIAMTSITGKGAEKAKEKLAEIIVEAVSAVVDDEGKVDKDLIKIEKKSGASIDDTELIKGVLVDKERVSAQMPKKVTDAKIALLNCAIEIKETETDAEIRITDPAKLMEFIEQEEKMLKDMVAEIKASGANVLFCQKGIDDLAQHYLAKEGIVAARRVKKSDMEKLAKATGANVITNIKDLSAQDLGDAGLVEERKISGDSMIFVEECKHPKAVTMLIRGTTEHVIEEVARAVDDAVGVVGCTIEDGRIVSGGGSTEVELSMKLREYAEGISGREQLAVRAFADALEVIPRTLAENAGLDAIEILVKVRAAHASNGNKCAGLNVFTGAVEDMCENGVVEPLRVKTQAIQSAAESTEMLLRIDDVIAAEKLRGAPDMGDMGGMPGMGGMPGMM
D(1A) dopamine receptor (Homo sapiens), sequence (P21728 whole entry, looked up): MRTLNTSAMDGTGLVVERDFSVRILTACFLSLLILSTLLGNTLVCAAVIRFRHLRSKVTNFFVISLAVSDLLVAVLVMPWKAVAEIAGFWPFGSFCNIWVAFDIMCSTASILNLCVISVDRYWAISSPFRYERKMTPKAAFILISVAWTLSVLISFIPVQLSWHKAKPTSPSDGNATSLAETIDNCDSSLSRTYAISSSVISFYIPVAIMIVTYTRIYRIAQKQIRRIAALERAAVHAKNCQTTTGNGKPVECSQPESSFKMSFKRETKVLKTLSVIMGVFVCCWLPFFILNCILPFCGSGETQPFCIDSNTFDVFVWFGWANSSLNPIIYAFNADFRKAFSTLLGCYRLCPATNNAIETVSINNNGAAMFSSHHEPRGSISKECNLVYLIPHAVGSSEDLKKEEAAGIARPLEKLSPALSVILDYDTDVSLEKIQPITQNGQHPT
Thyrotropin-releasing hormone receptor (Homo sapiens), sequence (P34981 whole entry, looked up): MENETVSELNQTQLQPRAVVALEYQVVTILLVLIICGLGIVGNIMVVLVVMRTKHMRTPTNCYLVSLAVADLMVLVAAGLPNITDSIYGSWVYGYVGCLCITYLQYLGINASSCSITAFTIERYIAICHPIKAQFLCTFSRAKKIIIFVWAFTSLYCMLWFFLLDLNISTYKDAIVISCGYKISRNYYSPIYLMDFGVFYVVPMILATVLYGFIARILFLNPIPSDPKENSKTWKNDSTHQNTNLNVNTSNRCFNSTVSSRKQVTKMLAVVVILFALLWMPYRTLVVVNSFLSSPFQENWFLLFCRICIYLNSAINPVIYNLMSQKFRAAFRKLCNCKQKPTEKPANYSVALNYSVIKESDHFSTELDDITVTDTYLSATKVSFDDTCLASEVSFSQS
Transient receptor potential cation channel subfamily V member 1 (Homo sapiens), sequence (Q8NER1 whole entry, looked up): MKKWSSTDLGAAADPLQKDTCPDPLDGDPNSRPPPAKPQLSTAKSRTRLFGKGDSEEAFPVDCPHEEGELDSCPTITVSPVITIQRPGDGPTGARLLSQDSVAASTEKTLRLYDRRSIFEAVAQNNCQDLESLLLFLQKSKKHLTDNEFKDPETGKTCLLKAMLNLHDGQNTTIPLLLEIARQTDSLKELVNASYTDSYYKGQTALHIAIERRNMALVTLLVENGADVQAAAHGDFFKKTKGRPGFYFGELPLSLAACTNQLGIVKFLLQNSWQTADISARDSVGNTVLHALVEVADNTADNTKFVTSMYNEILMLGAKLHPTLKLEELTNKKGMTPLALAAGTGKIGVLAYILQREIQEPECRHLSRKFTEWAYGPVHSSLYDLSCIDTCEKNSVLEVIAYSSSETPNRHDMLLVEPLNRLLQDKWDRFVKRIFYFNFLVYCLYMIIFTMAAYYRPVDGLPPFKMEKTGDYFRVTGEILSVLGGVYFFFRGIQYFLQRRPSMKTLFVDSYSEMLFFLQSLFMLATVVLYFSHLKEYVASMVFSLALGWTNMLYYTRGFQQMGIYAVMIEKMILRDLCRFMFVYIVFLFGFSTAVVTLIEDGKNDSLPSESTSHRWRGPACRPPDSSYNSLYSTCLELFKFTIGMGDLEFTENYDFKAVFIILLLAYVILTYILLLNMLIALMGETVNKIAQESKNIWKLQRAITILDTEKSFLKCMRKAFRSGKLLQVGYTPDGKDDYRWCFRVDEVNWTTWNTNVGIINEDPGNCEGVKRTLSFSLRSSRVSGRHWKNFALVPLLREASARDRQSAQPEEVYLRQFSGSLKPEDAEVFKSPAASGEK

Take `O=C(O)c1cc([N+](=O)[O-])ccc1NCCCc1ccccc1`: the Potency entry in assay [1], in assay [2], in assay [3], in [4], in [5] and in assay [9] was “inactive” each time. The Potency result in [10], in [11], in [12], in [13] and in assay [16] was “inactive” in each case. Also, the result in [6], in assay [7], in [8] and in assay [15] was inactive. Also, the activation in [14] is 0% (inactive).

As for `Ic1ccc(N2CCN(Cc3c[nH]c4ncccc34)CC2)cc1`, the Potency result in assay [1], in [2], in assay [3], in [4], in assay [9] and in assay [11] was “inactive” throughout. The Potency result in [12], in assay [17] and in assay [16] was “inactive” in each case. For the same compound, the Potency in assay [5] is 44.7 µM (active). Further, the compound was classed as inactive in assay [6], in assay [7] and in assay [8]. For the same compound, in assay [14], the activation was 3.5% (inactive).

With `COC(=O)c1c(C)[nH]c(C)c1C(=O)c1ccccc1Cc1ccccc1`, the Potency result in assay [1], in [2], in [3], in assay [9], in assay [10] and in assay [11] was “inactive” each time. The Potency result in assay [12], in assay [13], in assay [18], in assay [17] and in assay [16] was “inactive” each time. Moreover, the Potency is 39.8 µM (active) and inactive in assay [4]; 44.7 µM (active) in [5]. Further, the compound was classed as inactive in [6], in assay [7], in assay [8] and in assay [15]. For the same compound, in [14], the activation is 7.25% (inactive). Also, in [18], the viability change is -8.95%.

As for `OC[C@H]1O[C@@H](n2cnc3c(Nc4ccccc4)ncnc32)[C@H](O)[C@@H]1O`, the Potency result in assay [1], in assay [2], in [3], in assay [4], in [9] and in assay [10] was “inactive” throughout. The Potency entry in [11] and in assay [13] was “inactive” throughout. The values for the Potency in assay [5] and in assay [12] were 0.006 µM (active) and 9.2 µM (active), respectively. The call in assay [6] and in [15] was inactive.

`O=C(Nc1ccccc1)c1cc([N+](=O)[O-])ccc1Cl`: the Potency result in assay [1], in assay [2], in assay [3], in assay [4], in [5] and in assay [9] was “inactive” in each case. Moreover, the Potency entry in assay [10], in assay [11], in assay [12], in assay [18] and in [17] was “inactive” in each case. For the same compound, the compound was classed as inactive in [6], in [7], in [8] and in [15]. Moreover, the activation in [14] was 0.375% (inactive). In [18], the viability change was -4.87%.

On to `CC(C)(C=O)Cc1cc(C(C)(C)C)c(O)c(C(C)(C)C)c1`, for which the Potency entry in assay [1], in assay [2], in [3], in assay [4], in [5] and in assay [9] was “inactive” each time. For the same compound, the Potency entry in assay [12], in assay [13], in assay [18] and in [16] was “inactive” in each case. Besides, the result in assay [6], in [7], in assay [8] and in assay [15] was inactive. For the same compound, the activation in assay [14] was -9.5% (inactive). Also, in assay [18], the viability change was 5.81%.

For `Nc1nc(Cl)nc2c1ncn2[C@@H]1O[C@H](CO)[C@@H](O)[C@H]1O`, the Potency result in [1], in assay [2], in assay [3], in assay [4], in assay [5] and in assay [9] was “inactive” in each case. For the same compound, the Potency entry in assay [11], in assay [12], in assay [13] and in assay [18] was “inactive” each time. Also, the compound was called inactive in [6] and in assay [15]. Besides, in [18], the viability change is -2.02%.

Consider `CCCCCCCCCCCCCCCC(=O)OC(CC(=O)O)C[N+](C)(C)C` (stereo not drawn), for which the Potency entry in assay [1], in [2], in assay [3], in assay [4], in [5] and in assay [10] was “inactive” throughout. In addition, the Potency result in assay [12], in assay [13], in [18] and in assay [17] was “inactive” in each case. Moreover, the compound was called inactive in assay [8] and in assay [15]. For the same compound, the Potency is 10 µM (active) in assay [9] and 5.62 µM (active) in [11]. In addition, the activation in [14] was 1.06% (inactive). In addition, the viability change in [18] is -1.76%.
